High-throughput results: PubChem, several laboratories
GDH-TPI inh = GDH-TPI coupled enzyme inhibition counter-screen; GDH-TPI coupled enzyme counterscreen, NADH absorbance; inhibition, % at 4.8 µM; 360,000 tested, 1.2% active; AID 588335; in the data active = inhibition above about 30%
Rv3671c inh = inhibitors of M. tuberculosis serine protease Rv3671c; P9WHR9; inhibition, % at 5.96 µM; 320,000 tested, 0.048% active; AID 2606; in the data active = inhibition above about 38%;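 note: extracellular domain of Rv3671c used as enzyme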
Mtb FBA inh = inhibitors of M. tuberculosis fructose-bisphosphate aldolase; purified M. tuberculosis FBA, fluorescence read-out; P9WQA3; 360,000 tested, 2.3% active; inhibition, % at 1 µM; in the data active = inhibition above about 27%
Target sequence (P9WQA3 whole entry, looked up): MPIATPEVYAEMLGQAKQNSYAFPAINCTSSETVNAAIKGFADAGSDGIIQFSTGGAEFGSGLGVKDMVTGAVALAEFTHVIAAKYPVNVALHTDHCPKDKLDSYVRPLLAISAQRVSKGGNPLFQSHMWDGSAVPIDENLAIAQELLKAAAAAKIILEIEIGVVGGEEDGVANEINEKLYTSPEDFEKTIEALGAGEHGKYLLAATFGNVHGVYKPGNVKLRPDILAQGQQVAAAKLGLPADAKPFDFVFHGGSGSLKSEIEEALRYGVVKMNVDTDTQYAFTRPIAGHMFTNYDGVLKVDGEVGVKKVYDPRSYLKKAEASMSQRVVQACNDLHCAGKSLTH
Mtb betalactam = beta-lactam sensitization of Mtb H37Rv; M. tuberculosis H37Rv growth with meropenem, percent inhibition; inhibition, % at 25 µM; 330,000 tested, 0.27% active; call rule not given here;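 note: growth measured after seven days incubation then overnight dye step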
RecA splice inh = Mtb RecA intein splicing inhibition; P9WHJ3; cell-free RecA intein splicing, fluorescence; inhibition, % (test concentration not listed); 290,000 tested, 0.75% active; AID 2221; in the data active = inhibition above about 30%; inconclusive = no clear call, values can overlap the other calls
Mtb UGM inh = Mtb UDP-galactopyranose mutase inhibition; purified UGM, fluorescence polarization probe displacement; inhibition, % at 10 µM; 320,000 tested, 0.06% active; AID 504406; in the data active = inhibition above about 10%, passing the limit was not always enough; inconclusive = no clear call, values can overlap the other calls
A number is an active result; . = inactive; ? = inconclusive; / = no result given; + = active, no number. Hits are enriched below; roughly 4% of the tested compounds scored in any of these assays.

SMILES	GDH-TPI inh	Rv3671c inh	Mtb FBA inh	Mtb betalactam	RecA splice inh	Mtb UGM inh
COc1ccc([C@H]2CC(=O)C=C(/C=C/c3ccccc3)C2)cc1OC	37.8	.	.	.	/	.
Cc1ccc(-c2csc(/C(C#N)=C(\O)CN3CCN(C(=O)c4ccco4)CC3)n2)cc1	31.3	.	.	.	.	.
O=[N+]([O-])c1ccc2[nH]c(O)c(N=NC3CCS(=O)(=O)C3)c2c1 (stereo unspecified)	59.3	.	.	.	.	.
O=C(O)CNS(=O)(=O)c1ccc2c(c1)C(=O)c1cc(S(=O)(=O)NCC(=O)O)ccc1-2	.	/	.	.	.	.
COC(=O)Cn1cc(C=C2C(=O)N(C)C(=O)N(C)C2=O)c2ccccc21	/	.	/	.	.	14
CC(/C=N/NC(=O)c1cccs1)=C\c1ccccc1	32	.	.	.	.	.
COc1ccc(C2CC(=O)C3=C(C2)Nc2ccccc2N(C(=O)C2CC2)C3c2cccnc2)cc1OC (stereo unspecified)	.	.	.	.	.	.
CC(C)c1ccc(N2C(=O)C(Cl)=C(N3CCOCC3)C2=O)cc1	.	.	.	.	.	.
COCCN(CC1CCCN(C2Cc3ccccc3C2)C1)C(=O)CCC(F)(F)F (stereo unspecified)	.	.	.	.	.	.
COc1cc(/C=N/NC(=O)C(=O)NCc2ccco2)cc(Cl)c1O	36.4	.	.	.	.	.
O=C1c2nc3cc(-c4ccco4)[nH]n3c(=O)c2CN1C1CCCCC1	.	.	129	.	.	.
Cn1ccc2c(/C=C/c3ccc(F)cc3)cc3c(c21)C1CCC3O1 (stereo unspecified)	/	/	140	/	/	/
Cc1ccc(-n2ncc3c(=O)n(CC(N)=O)cnc32)cc1C	.	.	.	.	.	.
Cc1cc(=S)[nH]c(=S)[nH]1	35.4	.	.	.	.	.
O=C(CNC(=O)c1ccc(Br)o1)NCC1CCCCC1	.	.	.	.	/	.
COC(=O)CSc1nc2nc(-c3cccs3)cc(C(F)(F)F)c2c(=O)[nH]1	.	.	.	.	.	.
O=C1OC(c2ccccc2)(c2ccc3cc(O)ccc3c2)c2ccccc21 (stereo unspecified)	.	/	.	/	/	/
Cc1ccc(C(=O)n2cnc3ccccc32)cc1C	.	.	.	.	36	.
COC(=O)c1ccc(/C=N/Nc2nc(-c3ccccc3)cs2)cc1	.	.	.	.	.	.
O=C(O)Cn1c2c(c3ccccc31)CSc1ccc(Cl)cc1-2	.	.	.	.	.	.
CC(CC(=O)Nc1ccc2c(c1)c(=O)n(C)n2-c1ccccc1F)c1ccccc1 (stereo unspecified)	.	/	139	/	/	/
Cc1cc(NCCCN(C)C)n2c(nc3ccccc32)c1C#N	.	.	+	.	.	.
CCCCc1nc(C(N)=O)c2[nH]c(=O)n(-c3ccccc3F)c2n1	.	.	136	?	.	.
CCOC(=O)c1ccc(Nc2c(CC)c(C)nc3ncnn23)cc1	32	.	.	.	.	.
Cn1cnc([N+](=O)[O-])c1Sc1ccc(C(C)(C)C)cc1	.	.	.	.	31	.
SMILES	GDH-TPI inh	Rv3671c inh	Mtb FBA inh	Mtb betalactam	RecA splice inh	Mtb UGM inh
C=CCn1c2ccccc2c(=O)c2cc(C#Cc3ccccn3)ccc21	.	.	+	.	/	.
O=C(O)C1(c2ccccc2)CCN(S(=O)(=O)c2ccc(F)c(F)c2)CC1	.	.	.	.	.	.
Cc1ccsc1/C=N/NC(=O)c1cc(-c2ccncc2)nc2ccccc12	43	.	.	.	.	.
O=C(NCCCN1CCOCC1)c1cc2c(s1)-c1ccccc1OC2	35	.	+	.	.	.
CCOC(=O)c1c(C)oc2c1c(C=NCCO)c(O)c1ccccc12	.	/	.	/	46	/
COCCN(C(=O)c1ccc(N2C(=O)c3ccccc3C2=O)cc1)c1c(N)n(CC(C)C)c(=O)[nH]c1=O	.	/	.	/	/	/
O=C1N=C(N2CCCCC2)S/C1=C\c1ccncc1	.	.	.	.	.	.
Cc1occc1C(=O)n1cnc2ccccc21	/	.	/	.	.	.
CN(C)c1ccc(/C=N/NC(=O)CSc2ccccn2)cc1	60	.	.	.	.	.
O=C1NC(=Nc2ccccc2)S/C1=C\c1ccccc1	33.2	.	.	.	.	.
Cc1ccc(-c2nc(C(=O)NCCCN(C)C)cc3c2[nH]c2ccccc23)cc1	.	.	28	.	.	.
S=c1[nH]c2ccc(Cl)cc2[nH]1	.	.	.	.	.	.
COC(=O)c1cccc(NS(=O)(=O)c2ccc(NC(C)=O)cc2)c1C	.	.	.	.	.	.
COC(=O)N/N=C/c1ccc(-c2ccc(C)c(Cl)c2)o1	.	.	.	.	.	.
O=C(/C=C/[C@H]1O[C@@H](n2ccc(=O)[nH]c2=O)[C@H](O)[C@@H]1O)NCc1cccnc1	/	/	.	/	/	/
CCCCC(C(=O)NC1CCCC1)N(C(=O)c1snc(C(N)=O)c1N)c1ccc(F)cc1 (stereo unspecified)	.	.	.	.	.	.
CCOC(=O)CNC(=O)N(CCOC)CC1CCCN(C2Cc3ccccc3C2)C1 (stereo unspecified)	.	.	+	.	.	.
COc1ccc(C(C)(NC(C)=O)c2nc(/C=C/c3ccccc3)cs2)cc1 (stereo unspecified)	.	/	.	/	/	/
COC(=O)C1CC2=C(CCCC2=O)N(Cc2ccccc2)C1=O (stereo unspecified)	.	/	.	/	/	/
CC(C)c1ccc(C2C3CSCC=C3C(C#N)=C(N)C2(C#N)C#N)cc1 (stereo unspecified)	/	.	/	.	36	.
CNc1cnc(-c2cccc(C(=O)N3CCOCC3)c2)cn1	.	/	135	/	/	/
O=C(Cn1c2c(c(-c3ccccc3Cl)cc1=O)CCC2)NCCCN1CCOCC1	30.9	.	.	.	.	.
COc1cc(/C=N/NC(=O)COc2ccc(-n3cnnn3)cc2)ccc1OCC(N)=O	.	.	.	.	.	.
O=C(N/N=C/C(Cl)=C/c1ccccc1)c1ccco1	35	.	.	.	.	.
COc1ccccc1OCc1nc(C#N)c(N2CCCC2)o1	.	.	.	.	.	.
SMILES	GDH-TPI inh	Rv3671c inh	Mtb FBA inh	Mtb betalactam	RecA splice inh	Mtb UGM inh
COCc1cc(C)nc(NCCO)c1C#N	.	.	.	.	.	.
CCN1CCN(C(=O)c2cc(-c3ccc(Cl)s3)nc3ccccc23)CC1	.	/	118	/	.	/
CC1=NN(c2ccccc2)C(=O)C1c1ccccc1 (stereo unspecified)	.	.	.	.	.	.
O=C(O)c1nccnc1C(=O)Nc1ccc(Cl)cn1	.	.	.	.	.	.
CCCNc1nc2nc3ccccn3c(=O)c2cc1C(=O)NCCN1CCOCC1	.	.	155.2	.	.	.
CC(=O)Nc1cccc2c1Cc1cc([N+](=O)[O-])ccc1-2	40	/	.	/	/	/
Cn1c(CC(O)c2nc3ccccc3n2C)nc2ccccc21 (stereo unspecified)	.	/	.	/	/	/
COCC(=O)Nc1nnc(-c2cccs2)s1	.	.	.	.	.	.
Cc1cc2c(C)c(C)c(=O)[nH]c2cc1N	35.5	.	+	.	.	.
